Source: PubChem BioAssay
PMP22 txn prim – modulators of PMP22 gene transcription in S16 Schwann cells; AID 1508649; 2% of 43,000 active; S16 Pmp22-F2sN Schwann cells, FLuc/NLuc coincidence luminescence, 24 h; Potency, µM (series often up to 57.5 µM), for the others: at the highest dose activity change, negative = inhibition, most hits filed as inhibitors; active means clear falling dose curves in both reporters; inconclusive means both reporters move, but less clearly or upward; inactive means either reporter flat; the % is the NLuc reporter signal
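S16 Schwann cells carrying FLuc/NLuc coincidence reporter in the Pmp22 3' UTR treated with compound 24 h at 37C; FLuc then NLuc luminescence read sequentially by dual-luciferase reagents.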
pS6 MEF inh – mTORC1 pathway inhibition measured by phospho-rpS6 | Potency, µM (top dose mostly 38.3 µM), inactives show at the highest dose activity change, negative = inhibition, actives largely listed as inhibitors | Tsc2-/- p53-/- MEF, phospho-rpS6 immunofluorescence/PI, 24 h | 0.78% of 44,000 active;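 further: plate controls were DMSO for no effect and rapamycin for full effect; nearly all actives have a fitted effect of over 50% in size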
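Tsc2-/-, p53-/- MEFs (empty-vector stable line) in DMEM + 10% FBS were treated with compounds 24 h at 37 degree Celsius, fixed, and immunostained for phospho-rpS6 (Alexa-488) with propidium iodide counterstain. Laser-scanning cytometry gave % positive cells, normalized against 7.5 nM rapamycin and DMSO.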
p53null 39C tox – selectivity test: cytotoxicity in p53 null cells, nonpermissive temperature. 0.97% of 55,000 active. AID 904. H1299 p53-null (neo) cells, 39C, ATPlite viability, 24 h. Potency, µM (top dose mostly 46.1 µM), without a hit: top-dose activity, negative = cell killing, most hits filed as cytotoxic;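 further: 0% = DMSO only and -100% = full killing by 100 µM tamoxifen; nearly all actives have a fitted effect of over 50% in size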
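Following overnight plating at 37C (600 cells/well), H1299-neo or H1299-p53A138V cells are dosed up to 46 uM. Incubation lasts 24 hr at 39C before ATP detection.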
p53null 32C tox – kills p53 null cells at the permissive temperature; H1299-neo p53 null cells, ATP luminescence, 24 h, 32C; Potency, µM (series often up to 46.1 µM), inactives show top-dose activity change, negative = cytotoxicity, hits mostly cytotoxic; 0.62% of 55,000 active;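 further: 0% = DMSO only and -100% = full killing by 100 µM tamoxifen; nearly all actives have a fitted effect of over 55% in size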
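We seeded p53-null H1299-neo cells, incubated them overnight at 37C, and added compounds across a range up to 46 uM. After 24 hours at 32C, ATP reagent was applied for 20 min at room temperature and luminescence recorded.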
S16 F2sN tox – toxic to S16 Pmp22-F2sN Schwann cells | 0.48% of 43,000 active | Potency, µM (doses to about 57.5 µM), without a hit: at the top dose activity change, negative = cytotoxicity, usual class: cytotoxic | S16 Pmp22-F2sN Schwann cells (luciferase reporters placed in the Pmp22 gene) viability, CellTiter-Glo, 24 h | AID 1508642; further: nearly all actives have a fitted effect of over 65% in size
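Seed 500-1,000 S16 Pmp22-F2sN cells per well in phenol-red-free DMEM with 10% heat-inactivated FBS; pin-add 23 nL compound; incubate 24 h at 37C; add CellTiter-Glo, wait 15 min protected from light; read luminescence.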
* marks the source's active call; other numbers are inactive results; ? = inconclusive; / = no result given. Only some compounds are listed: those with a hit (about 3.2% of all), similar ones and a draw of the others. Unless noted, the call rests on the fitted dose curve; in most records, active means well fitted curve in the direction sought with a large enough effect; inconclusive means small, poorly fitted or top-dose-only effect, or another doubt; inactive means no such curve, though single readings can be large; an effect the other way counts as inactive or inconclusive. Unless noted, on the % scale 0 is the no-effect control and ±100 the full control effect; potency means the concentration at half of the fitted maximal effect.

SMILES | PMP22 txn prim | pS6 MEF inh | p53null 39C tox | p53null 32C tox | S16 F2sN tox
CC(=O)N1c2ccc(S(=O)(=O)NCC3CCC(C(=O)Nc4ccc(F)cc4)CC3)cc2CC1C (configuration not stated) | ? | -8.0% | 14.6% | 16.4% | 14.1µM*
COc1ccc(NC(=O)C(=O)NCC(c2cccnc2)N2CCc3ccccc3C2)cc1 (configuration not stated) | -18.2% | 6.0% | 20µM* | 12.6µM* | -13.6%
Cc1nn(Cc2ccc(Cl)cc2Cl)c(C)c1NC(=O)C1C2CCC(O2)C1C(=O)O (configuration not stated) | / | / | -0.3% | -6.1% | /
COc1ccc(C(=O)N2CCC(c3nc4ccccc4s3)CC2)cc1Cl | ? | -0.6% | ? | 19.5% | -1.9%
Cc1cccc(N/C=C/C(=O)c2cccs2)c1C | / | / | / | 14.1µM* | /
CCOc1ccc(S(=O)(=O)N(C(C)=O)c2ccc3oc(C)c(C(=O)OC)c3c2)cc1 | 5.38µM* | 6.56µM* | ? | 34.9% | ?
O=C(CCCc1ccccc1)c1ccc2c(c1)OCCO2 | / | / | 12.6µM* | 10µM* | /
Cc1ccc(-n2ncc3c(N4CCN(c5ccc(F)cc5)CC4)ncnc32)cc1 | 5.2% | 9.4% | -5.4% | -5.9% | -0.2%
CN(C)c1ccc(CNc2nc(-c3ccco3)nn2S(=O)(=O)c2ccc(Cl)cc2)cc1 | ? | -2.2% | -10.9% | -14.9% | 16.7%
COc1ccc(-n2cc(-c3ccc4c(c3)OCO4)n(CC(=O)Nc3cccc(C)c3C)c2=O)c(OC)c1 | -5.5% | -14.6% | ? | -3.0% | ?
CCN(C(=O)c1ccco1)c1nnc(-c2ccc(OC)cc2)s1 | / | / | 12.6µM* | ? | /
CCc1ccc(NC(=O)CN(c2ccc(C)cc2)S(=O)(=O)c2cccs2)cc1 | ? | -17.2% | -0.6% | 2.6% | 2.7%
COC(=O)c1ccc(Nc2nnc(-c3ccc(C)c(S(=O)(=O)N4CCN(C)CC4)c3)c3ccccc23)cc1 | -44.4% | 20.7µM* | 17.2% | 15.3% | ?
COC(=O)c1c(C)oc2ccc(N(C(=O)c3ccncc3)S(=O)(=O)c3cc(C)ccc3C)cc12 | 12.1µM* | ? | 90.7% | 77.8% | ?
Cc1cccc2sc(N(Cc3cccnc3)C(=O)CCS(=O)(=O)c3ccccc3)nc12 | ? | ? | 12.6µM* | ? | ?
O=C(Nc1ccc(F)cc1)c1ncn(-c2ccccc2)n1 | ? | -6.3% | 31.6µM* | ? | -18.0%
CCN(CC)S(=O)(=O)c1ccc2oc(C(=O)NCc3ccccc3OC)c(C)c2c1 | ? | ? | 7.3% | 3.0% | -24.1%
O=C(CCn1ccc2cc(S(=O)(=O)N3CCCC3)ccc21)NCc1cccc(Br)c1 | ? | -10.0% | 37.6% | 1.4% | -17.2%
CC(=O)c1ccc(NC(=O)c2nc3ccccc3n(C)c2=O)cc1 | -2.4% | -6.6% | 3.3% | 2µM* | -20.9%
CNC(=O)c1cc2c(s1)CCCCCC2 | / | / | -9.0% | -17.9% | /
CCOc1ccc(NC(=O)Cn2c(=O)n(-c3ccccc3)c(=O)c3ccc(C(=O)NCc4ccc5c(c4)OCO5)cc32)cc1 | ? | -10.6% | 15.8µM* | -10.5% | -18.5%
Cc1ccc(-n2ncc(C(=O)NCCN3CCCC3)c2C2CCN(C(=O)OC(C)(C)C)CC2)cc1 | ? | 0.1% | -0.1% | 3.8% | -2.6%
COc1cc(NC(=O)c2cccc3c2C(=O)N(C2CCCCC2)C3)cc(OC)c1OC | ? | 14.7µM* | 9.6% | 17.0% | ?
CCCCOC(=O)c1ccc(Nc2ncnc3c2cnn3-c2cccc(C)c2)cc1 | 10.0% | 8.2% | 15.2% | -2.6% | 3.1%
O=C(NCCc1ccccc1)c1ccc(Nc2nc3ccccc3n3nnnc23)cc1 | ? | -1.9% | ? | ? | 28.2µM*
